Laboratory results as given in the antibiotic and cytotoxicity screens of Wong et al. (2023).
Among all 39,000 compounds or so, about 3,300 (8.5%) were called active. The full list was thinned out, with actives kept by preference.

The molecules below were run on HepG2 (assay: cytotoxicity call (relative viability < 0.9)). Conditions: 10 µM.

Structure (SMILES) | cytotoxicity call
C[C@@H]1CN([C@H](C)CO)C(=O)c2cc(NS(=O)(=O)c3cccs3)ccc2O[C@@H]1CN(C)C(=O)Nc1cccc2ccccc12 | inactive
COc1ccc(NC(=O)Nc2ccc3c(c2)C(=O)N([C@H](C)CO)C[C@H](C)[C@@H](CN(C)Cc2ccncc2)OCCCC[C@H](C)O3)cc1 | inactive
CC=Cc1ccc2n(c1=O)C[C@@H]1[C@@H](CO)[C@H](C(=O)NCCc3cn(C)cn3)N(C(=O)CC)[C@H]21 | inactive
CCOC(=O)c1ccc(NC(=S)N[C@@H](NC(=O)c2ccc(Br)cc2)C(Cl)(Cl)Cl)cc1 | inactive
CNCc1cc2ccccc2s1 | inactive
CN(CC(=O)NCc1ccccn1)S(=O)(=O)c1cc(Br)cnc1N | active
COc1ccc(C2Sc3ccccc3N(CCN(C)C)C(=O)C2OC(C)=O)cc1.Cl (stereo not given) | inactive
C[C@H](CO)N1C[C@H](C)[C@@H](CN(C)S(=O)(=O)c2ccc(Cl)cc2)OCCCC[C@H](C)Oc2ccc(NS(=O)(=O)c3ccc(Cl)cc3)cc2C1=O | inactive
C1CCC(C(C[C@H]2CCCCN2)C2CCCCC2)CC1 | active
O=C1CC[C@H](C(=O)N2CCCCC2)N1 | inactive
C[C@@H]1CN([C@@H](C)CO)C(=O)c2cc(NS(=O)(=O)c3ccccc3)ccc2O[C@@H](C)CCCCO[C@@H]1CN(C)C(=O)Nc1ccc(C(F)(F)F)cc1 | inactive
COCC#Cc1ccc2c(c1)O[C@H](CN(C)C(=O)COC)[C@H](C)CN([C@@H](C)CO)S2(=O)=O | inactive
COc1ccc(-c2coc3cc(O)ccc3c2=O)cc1 | inactive
CS(=O)(=O)N1C[C@@H](O)COC[C@@H]2O[C@H](CC(=O)NCc3ccccc3)CC[C@H]21 | inactive
C[C@@H]1CN([C@H](C)CO)C(=O)Cc2cc(NC(=O)Nc3ccc(C(F)(F)F)cc3)ccc2O[C@H]1CN(C)C(=O)NC1CCCCC1 | inactive
C[C@@H]1CN([C@@H](C)CO)C(=O)c2cc(NC(=O)Nc3cccc4ccccc34)ccc2O[C@H]1CN(C)S(=O)(=O)c1ccc(Cl)cc1 | inactive
COc1ccccc1O[C@@H](C)C(=O)NN | inactive
C[C@H]1CN([C@@H](C)CO)C(=O)Cc2cc(NC(=O)Nc3ccc4c(c3)OCO4)ccc2O[C@@H]1CN(C)Cc1ccc(C(F)(F)F)cc1 | inactive
C[C@@H]1CCCCO[C@H](CN(C)Cc2ccc(C(F)(F)F)cc2)[C@H](C)CN([C@@H](C)CO)C(=O)c2cc(NC(=O)Nc3ccc(F)cc3)ccc2O1 | active
O=C1N[C@@H](Cc2c[nH]c3ccccc23)COC(=O)[C@@H](Cc2ccc(F)cc2)CC=CC[C@@H]1CC(=O)N(CCO)Cc1ccccc1 | active

Structure (SMILES) | cytotoxicity call
O=C(C[C@H]1CC[C@@H](NS(=O)(=O)c2ccccc2F)[C@H](CO)O1)NCCCN1CCOCC1 | inactive
C[C@H]1COC(=O)[C@H](Cc2ccc(F)cc2)CC=CC[C@@H](CC(=O)N[C@H](CO)Cc2ccccc2)C(=O)N1 | inactive
COc1ccc(NC(=O)Nc2ccc3c(c2)C(=O)N([C@H](C)CO)C[C@@H](C)[C@H](CN(C)C(=O)C2CCCCC2)OCCCC[C@H](C)O3)cc1 | inactive
CC(C)NCC(O)COc1cccc2ccccc12.Cl (stereo not given) | active
Cc1ccc(S(=O)(=O)N(C)C[C@H]2Oc3c(NC(=O)Nc4cccc5ccccc45)cccc3C(=O)N([C@@H](C)CO)C[C@H]2C)cc1 | inactive
C[C@H](CO)N1C[C@H](C)[C@@H](CN(C)C(=O)N[C@H](C)c2ccccc2)OCc2ccccc2-c2c(n(C)c3ccccc23)C1=O | inactive
C[C@H]1CN([C@@H](C)CO)C(=O)c2cc(NC(=O)Nc3cccc4ccccc34)ccc2O[C@H]1CN(C)Cc1ccc(-c2ccccc2)cc1 | inactive
CC1(C)OC(=O)C2(C(=O)O1)[C@@H](c1ccc(-c3cccc(Br)c3)cc1)CC(=O)C[C@H]2c1ccccc1 | inactive
COc1ccc(NC(=O)Nc2ccc3c(c2)C(=O)N([C@@H](C)CO)C[C@@H](C)[C@@H](CN(C)CC2CCCCC2)OCCCC[C@H](C)O3)cc1 | inactive
Cc1ccc(S(=O)(=O)Nc2ccc3c(c2)C(=O)N([C@@H](C)CO)C[C@@H](C)[C@@H](CN(C)CC2CC2)O3)cc1 | inactive
C[C@@H]1CN([C@@H](C)CO)C(=O)c2cc(NC(=O)CCN3CCOCC3)ccc2O[C@@H]1CN(C)Cc1ccccc1 | inactive
C=CC[C@H](CC(=O)NCCO)C(=O)N[C@H](COC(=O)[C@@H](CC=C)CC(=O)OC(C)(C)C)c1ccccc1 | inactive
C[C@@H]1CN([C@H](C)CO)C(=O)c2cccc(NC(=O)Nc3ccc(C(F)(F)F)cc3)c2O[C@H]1CN(C)C(=O)Nc1ccc(C(F)(F)F)cc1 | inactive
COC(=O)[C@@H](C)S(=O)(=O)NC(=O)c1cnc2ccccn2c1=O | inactive
COc1ccc(S(=O)(=O)N(C)C[C@H]2Oc3ccc(NS(=O)(=O)c4ccc(C)cc4)cc3C(=O)N([C@H](C)CO)C[C@H]2C)cc1 | inactive
COc1ccccc1C#Cc1cnc2c(c1)C(=O)N([C@@H](C)CO)C[C@@H](C)[C@H](CN(C)C(=O)c1ccc3c(c1)OCO3)O2 | inactive
C[C@H]1CN([C@@H](C)CO)C(=O)c2cccc(NC(=O)c3ccc(-c4nccs4)cc3)c2O[C@@H]1CN(C)C(=O)Nc1ccc(F)cc1 | inactive
COc1cccc2c1C(=O)c1c(O)c3c(c(O)c1C2=O)C[C@@](O)(C(=O)CO)C[C@@H]3O[C@H]1C[C@H](N)[C@H](O)[C@H](C)O1 | active
C[C@@H]1CN([C@H](C)CO)S(=O)(=O)c2ccc(Br)cc2O[C@@H]1CN(C)CC1CCOCC1 | inactive
